HIV RNase H inh = inhibitors of HIV-1 reverse transcriptase RNase H; AID 565; RT-RNase H RNA/DNA duplex cleavage, fluorescence; inhibition, % at 10 µM; P04585; actives 1.9% (n = 65,000); in the data active = inhibition above about 50%
RmlCD inh mix = mixture blocks RmlC and RmlD coupled enzyme activity. RmlC/RmlD coupled enzyme inhibition, 384-well mixture HTS. inhibition, % at 5.5 µM. actives 0.39% (n = 110,000). AID 1532; in the data active = inhibition above about 30%, passing the limit was not always enough; inconclusive = no clear call, values can overlap the other calls
* = called active by the depositor; ? = inconclusive; . = no result shown; + = active, no number. The full list was thinned out, with hits kept by preference.

SMILES | HIV RNase H inh | RmlCD inh mix
Cc1cccn2c(=O)c3cc(C(=O)NCc4ccco4)c(=N)n(CCOCCO)c3nc12 | -28 | 17
N#C/C(=C\c1ccc(Cl)cc1)c1nc2ncccc2[nH]1 | . | 9
CCc1cc(=O)oc2c(C)c(OCC(=O)N3CCCc4ccccc43)ccc12 | . | 2
O=C(Nc1cccc(-c2nc3ccccc3[nH]2)c1)c1cccc(NC(=O)c2ccco2)c1 | 64* | 14
CCC1(C)Cc2c(C#N)c(N)sc(=S)c2CO1 (stereo not drawn) | 26 | -10
Cc1ccc(-n2c(N)c(C(N)=O)sc2=S)c(C)c1 | 65* | .
CCCC(=O)Nc1ccc(-c2nc3cc(C)ccc3o2)cc1 | 18 | -22
CC1(C)Oc2ccc3ccc(=O)oc3c2/C(=C/NC2CCCCC2)C1=O | . | -14
CCOC(=O)C(C#N)(Cc1cc(OC)cc(OC)c1)Cc1cc(OC)cc(OC)c1 | . | -13
O=C(NCc1cccnc1)C1CC(=O)N(CCc2ccccc2)C1 (stereo not drawn) | . | 3
c1ccc2c(c1)CCN(c1nc3cc4c(cc3s1)OCO4)C2 | 43 | -5
Cc1occc1-c1nnc2sc(-c3ccc(-c4ccc(Cl)cc4)o3)nn12 | 24 | .
O=C(CSc1nnc(COc2ccc3c(c2)CCCC3)o1)Nc1ccc(F)cc1 | 59* | 5
COc1cccc(SCc2noc(C(=O)NCCN(C)C)c2C(=O)NCCN(C)C)c1 | . | -5
COC(=O)CSc1snnc1-c1ccc(Cl)cc1Cl | . | -11
Cc1cc(C)c2c(n1)nn1c(NCCOCCO)cc(C)nc21 | -9 | 44*
Cc1ccc(C)c(/C(O)=C2/C(=O)C(=O)N(CCN3CCOCC3)C2c2ccco2)c1 (stereo not drawn) | -11 | 12
N#Cc1cc2c(nc1SCC(=O)Nc1sc3c(c1C#N)CCC3)CCCC2 | . | 4
CCCCNC(=O)[C@@H]1CC=C[C@@H]2CCN(C3CC3)C(=O)[C@@H]21 | . | -5
N#CC1=C2SCN(Cc3ccco3)CN2C(=O)CC1c1ccc(Cl)cc1 (stereo not drawn) | 54* | 5
O=C(NCc1ccco1)c1ccc2c(=O)n(CCC3=CCCCC3)c(=O)[nH]c2c1 | 52* | 5
O=c1oc2c(CN3CCOCC3)c(O)c(Cl)cc2c2c1CCC2 | 0 | 56*
COc1ccc(N2Cc3ccccc3C2)cc1Cl | 55* | 6
O=C(NC1CC1)C1=C[C@@H](c2c[nH]c3ccccc23)C[C@@H](OCc2ccc(CO)cc2)O1 | . | 4
CCOC(=O)c1c(-c2ccccc2)csc1NC(=O)c1nn(CC)cc1Br | 67* | 131
SMILES | HIV RNase H inh | RmlCD inh mix
Cc1cccn2c(=O)c3cc(C(=O)NC4CCCCC4)c(=N)n(CCN4CCOCC4)c3nc12 | 20 | .
O=C(c1ccc2c(=O)n(Cc3ccc4c(c3)OCO4)c(=S)[nH]c2c1)N1CCCCC1 | 61* | -10
O=C(CCCCCn1c(=S)[nH]c2cc3c(cc2c1=O)OCO3)N1CCN(Cc2ccccc2)CC1 | 68* | 9
CCCCCCCCN1[C@@H](CC(=O)O)c2ccc(C(F)(F)F)cc2S1(=O)=O | . | -8
O=C(NCc1ccccn1)c1cn(CCc2ccccc2)nn1 | 68* | 10
Cc1[nH]n(-c2ccccc2)c(=O)c1/C=N/c1ccccn1 | -5 | 3
COc1ccc(OCC(=O)Nc2sc3c(c2C(=O)NCC2CCCO2)CCC3)cc1 (stereo not drawn) | . | -6
CCC(=O)Oc1ccc2c(C)c(Cl)c(=O)oc2c1 | -6 | +
CCCCc1cc(=O)oc2c(CN(C)C)c(O)c(Cl)cc12 | -10 | 70*
Cc1oc(-c2ccccc2F)nc1CN1CCC(C(=O)NCCC2=CCCCC2)CC1 | -3 | -6
COc1ccc(C2N=C(c3ccccc3)C(C)(C)N2O)cc1 (stereo not drawn) | . | 3
O=C(c1ccc2nc3ccccc3c(=O)n2c1)N1CCN(Cc2ccc3c(c2)OCO3)CC1 | . | 31*
CCOC(=O)C1C(=O)NC(SC)=C(C#N)C1c1ccccc1F (stereo not drawn) | -7 | -6
CN1C(C(=O)NCc2cccc(C(F)(F)F)c2)CC2Cn3c(nc4cc(Cl)c(Cl)cc43)C21 (stereo not drawn) | . | 10
COc1ccc(OC)c(NC(=O)c2ccccc2OC(C)=O)c1 | . | -9
Cc1cc(C)cc(OCC(=O)Nc2ccccc2C(=O)NCc2ccco2)c1 | 60* | -7
COc1ccc(NC(=O)CC2Sc3ncnn3C2=O)cc1 (stereo not drawn) | 3 | 7
COC(=O)/C=c1\sc2ncnn2c1=O | 56* | 16
COc1cc(C(=O)Nc2cc(-c3nc4cc(C)ccc4o3)ccc2C)cc(OC)c1OC | 8 | .
COc1ccc(N=CC2=C(Nc3ccc(OC)cc3)c3c(C)nn(-c4ccccn4)c3CC2)cc1 | . | 61*
CC1(C)[C@@H](O)CC[C@]2(C)C3C(O)C=C4[C@H]5C[C@@](C)(CO)CC[C@]5(C)CC[C@]4(C)[C@]3(C)CC[C@@H]12 (stereo partly drawn) | . | 7
O=C(Nc1ccc(N2CCOCC2)cc1)c1cccc(S(=O)(=O)N2CCC(Cc3ccccc3)CC2)c1 | . | -18
CNC(=O)[C@@]1(C)C=C[C@@H](Cc2ccccc2)N1C(=O)OC | . | 2
CCc1cc2c(CN3CCN(C)CC3)cc(=O)oc2cc1O | 0 | -2
COc1ccc(CCNC(=O)COC(=O)c2ccco2)cc1OC | -6 | 7
SMILES | HIV RNase H inh | RmlCD inh mix
CC1CCc2c(sc(N)c2C(N)=O)C1 (stereo not drawn) | 65* | -43
Cc1cccn2c(=O)c3cc(C(=O)NCc4cccnc4)c(=N)n(C)c3nc12 | -14 | .
COC(=O)c1sc2ccccc2c1C(=O)OC | -27 | 6
COCCN1Cc2cccc(C(=O)Nc3c(C)cccc3C)c2C1=O | 58* | -21
CCOC(=O)c1nn(-c2ccc(OC)cc2)c(=O)c2c(N)scc12 | 75* | 10
COC(=O)c1cc(C(C)=O)n2ccccc12 | . | -10
COc1ccc(-c2ccc(-c3noc(-c4ccccc4F)n3)c(OC)n2)cc1 | 54* | -25
CN(c1ccc(C(=O)NC2CC2)cc1)S(=O)(=O)c1ccccc1 | -7 | -13
CCOc1ccccc1Oc1c(C)oc2cc(OC(=O)c3ccco3)ccc2c1=O | . | 23
CC1(C)Cc2c(sc3nc(SCC(=O)NCc4ccco4)n(-c4ccccc4)c(=O)c23)CS1 | 13 | .
Cc1nnc2sc(-c3ccncc3)nn12 | -7 | 30
C=CCn1c(=O)/c(=C\c2ccsc2)s/c1=C(/C#N)C(=O)NCCN1CCOCC1 | -9 | 7
CCC1Oc2ccc(C)cc2N(CC(=O)N(Cc2cccnc2)Cc2ccc(C)o2)C1=O (stereo not drawn) | 50* | 19
O=C(c1ccc2nc(-c3ccco3)c(-c3ccco3)nc2c1)N1CCN(c2ccccc2)CC1 | 76* | -4
CCn1c(=O)c(C2=NS(=O)(=O)c3ccccc3N2)c(O)c2ccccc21 | 3 | .
O=c1c2cc(N3CCOCC3)ccc2[nH]c(=S)n1Cc1ccco1 | 55* | -49
Cc1ccc(S(=O)(=O)C2(C(=O)N3CCCCC3C)CC2)cc1 (stereo not drawn) | -3 | -11
CCOc1ccccc1-c1nc2c(s1)CCc1onc(-c3ccc(OC)cc3)c1-2 | . | -12

Screening data as filed in PubChem BioAssay.
